USP17 block: inhibitors of human USP17 deubiquitinase. purified USP17, Ub-rhodamine cleavage fluorescence, 3 h. inhibition, % at 50 µM. actives 6.5% (n = 47,000). AID 1645855
USP28 block: inhibitors of human USP28 deubiquitinase. Q96RU2. purified USP28, Ub-rhodamine cleavage fluorescence, 30 min. inhibition, % at 25 µM. actives 3% (n = 47,000). AID 1645857
Target sequence (Q96RU2 whole entry, looked up): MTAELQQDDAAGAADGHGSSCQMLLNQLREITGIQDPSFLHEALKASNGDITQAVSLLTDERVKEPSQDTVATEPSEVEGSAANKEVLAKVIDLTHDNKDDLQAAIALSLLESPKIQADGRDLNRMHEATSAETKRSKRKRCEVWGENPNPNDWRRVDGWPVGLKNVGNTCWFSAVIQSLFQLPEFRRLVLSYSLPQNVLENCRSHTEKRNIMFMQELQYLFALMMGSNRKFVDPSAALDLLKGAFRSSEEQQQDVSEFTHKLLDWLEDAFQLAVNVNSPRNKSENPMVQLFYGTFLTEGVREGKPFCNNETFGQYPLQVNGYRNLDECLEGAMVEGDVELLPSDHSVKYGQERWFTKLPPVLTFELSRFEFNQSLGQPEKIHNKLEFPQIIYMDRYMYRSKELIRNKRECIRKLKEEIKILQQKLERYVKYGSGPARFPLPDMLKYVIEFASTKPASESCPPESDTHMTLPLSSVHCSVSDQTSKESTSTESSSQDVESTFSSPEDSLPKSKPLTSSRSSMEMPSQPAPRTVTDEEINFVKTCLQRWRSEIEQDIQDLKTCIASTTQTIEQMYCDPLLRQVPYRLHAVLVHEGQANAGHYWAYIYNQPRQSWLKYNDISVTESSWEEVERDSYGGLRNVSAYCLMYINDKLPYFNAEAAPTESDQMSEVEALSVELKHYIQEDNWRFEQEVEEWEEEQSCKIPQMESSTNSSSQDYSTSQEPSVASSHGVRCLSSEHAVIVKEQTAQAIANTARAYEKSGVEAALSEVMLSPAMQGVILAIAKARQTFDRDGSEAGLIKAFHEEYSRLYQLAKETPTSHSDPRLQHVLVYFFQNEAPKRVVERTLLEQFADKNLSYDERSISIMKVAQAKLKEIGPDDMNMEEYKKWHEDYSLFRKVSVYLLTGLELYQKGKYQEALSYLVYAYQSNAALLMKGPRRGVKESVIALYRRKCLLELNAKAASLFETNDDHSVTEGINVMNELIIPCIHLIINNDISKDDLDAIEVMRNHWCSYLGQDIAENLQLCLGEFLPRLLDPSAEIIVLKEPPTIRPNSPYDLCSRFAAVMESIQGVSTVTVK
USP30 block: human USP30 deubiquitinase inhibition | purified USP30, Ub-rhodamine cleavage fluorescence | inhibition, % at 25 µM | actives 5.3% (n = 47,000)
The depositor's hits bear a star; i = inactive; nt = no result given. Shown are actives, neighbours in structure and some others; about 11% of the full set was active somewhere. Cut-off read from the data, not from the text of the source: active = inhibition above about 30%; inactive = the rest.

SMILES | USP17 block | USP28 block | USP30 block
Cc1cc(-c2ncc[nH]2)nc(C2CCN(C(=O)C(C)C)CC2)n1 | 11 | 2 | 11
O=C(CCn1c(=O)c2ccccc2n(Cc2ccccc2F)c1=O)N1CC=C(c2ccccc2)CC1 | 5 | 2 | 25
CCn1c(=O)n(CC(=O)O)c(=O)c2cnc(-c3ccccc3)nc21 | 1 | 3 | 7
Cc1cccn2c(=O)c3cc(C#N)c(=O)n(-c4cccc(C(F)(F)F)c4)c3nc12 | -88 | -69 | -387
C[C@H](NC(=O)Cc1ccccc1F)c1nc2cc(-c3ccc(F)cc3)ncn2n1 | 25 | 8 | 35*
CC(=O)c1cc2c(cc1NC(=O)c1cc(S(=O)(=O)N3CCCC3)cn1C)OCO2 | 19 | 1 | 10
Cc1ccc(NC(=O)CSc2nnc(-c3n[nH]c4c3CCC4)n2N)cc1C | 5 | -1 | 21
CS(=O)(=O)N1CCCCCC1C1CCN(c2ncccc2C#N)CC1 (configuration not stated) | 5 | 7 | 10
Cc1c(C(=O)NCCN2CCOCC2)oc2ccc(S(=O)(=O)N3CCOCC3)cc12 | 9 | 4 | 14
O=C(COc1ccccc1)N(Cc1ccccc1O)c1ccccc1Cl | 29 | 25 | 33*
CN(Cc1ccccc1Cl)C(=O)c1cccc(S(=O)(=O)N2CCc3ccccc32)c1 | -8 | 13 | 22
O=C(COc1ccccc1)N1CCc2[nH]nc(-c3ccc(Cl)cc3)c2C1 | -10 | -7 | -24
Cc1cn[nH]c1CC1CCCN(C(=O)Cc2c[nH]c3ccccc23)C1 (configuration not stated) | -3 | 9 | 1
Cc1ccc(C2c3c(C)nn(-c4ccccc4)c3Oc3ncn4nc(-c5ccccc5O)nc4c32)cc1 (configuration not stated) | 16 | 2 | 34*
COc1cccc(NC(=O)Cn2cc(C(=O)c3ccc(C)cc3)c(=O)c3cc(Cl)ccc32)c1 | -3 | 19 | -20
O=C1NCC2(CCCN(C(=O)c3cccc(F)c3)C2)Oc2ccccc21 (configuration not stated) | 8 | 10 | 18
CC(C)C[C@@H]1NC(=O)[C@H](CCCN)NC(=O)[C@H](C(C)C)NC(=O)[C@H](Cc2ccc(O)cc2)NC(=O)[C@H](CCC(N)=O)NC(=O)[C@H](CC(N)=O)NC(=O)[C@@H](Cc2ccccc2)NC(=O)[C@H](Cc2ccccc2)NC(=O)[C@@H]2CCCN2C(=O)[C@@H](Cc2ccccc2)NC1=O | 2 | 39* | -127
CNC(=O)c1sc2nccnc2c1C1CCN(C(=O)c2ccncc2)CC1 | 6 | 8 | 22
CCc1nc(SCc2ccccc2C)c2c(=O)n(C)c(=O)n(C)c2n1 | 6 | -13 | 16
O=C(c1ccc(F)cc1)N1CCc2nc3ccccc3n2CC1 | -10 | -19 | -13
O=C(c1ccc2c(c1)OCO2)[C@@H]1[C@@H]2CCCN2[C@]2(C(=O)Nc3ccc(Cl)cc32)[C@@]12C(=O)Nc1ccccc12 | 28 | -4 | -12
Cc1ccc(-c2cnc(N(C)Cc3ccccc3)nc2)cc1 | 14 | 3 | 0
CCCCC[C@H](O)/C=C/C=C/CCCCCCCC(=O)O | 3 | 22 | 14
Cc1ccc(Cn2nnc(C(=O)NCc3ccco3)c2-n2cccc2)cc1 | 20 | 58* | -31
COc1cccc([C@@H]2c3c(C)nn(-c4ccccc4)c3NC(=O)[C@H]2NC(=O)c2cccc(C)c2)c1 | -1 | -5 | -10
SMILES | USP17 block | USP28 block | USP30 block
O=C(NCc1ccc(Cl)cc1)C1(c2ccc(Cl)cc2)CCCC1 | 8 | 9 | 29
CCc1nn2c(S(=O)(=O)N3CCCCCC3)c(C)nc2s1 | 2 | -11 | 6
O=C1c2c(O)c(Cl)cc3c2[C@@]2(Oc4ccc(O)c5c4[C@]3(O2)[C@@H]2O[C@@H]2C5=O)[C@@H]2O[C@H]12 | 80* | 90* | 44*
COc1ccc(CN(CC(=O)NC2CCCCC2)C(=O)CCC(=O)Nc2ccccn2)cc1 | 4 | 0 | 48*
COc1cccc(N2CCN(C(=O)C3CCN(c4nc(NC(C)=O)ns4)CC3)CC2)c1 | 69* | -4 | -3
COc1cc(C(=O)OCC(=O)Nc2ccc(Oc3ccccc3)cc2)ccc1OCc1ccccc1 | 21 | -5 | 20
CCc1nc(SCC(=O)Nc2cc(C)ccc2OC)c2oc3ccccc3c2n1 | 41* | 3 | 42*
NCCNC(=O)NC1CCN(c2nc(-c3cccnc3)nc3ccccc23)CC1 | -11 | 10 | 21
Cc1cc(C)c2nc(N3CCCC(C(=O)NCc4cccc(F)c4)C3)sc2c1 (configuration not stated) | 22 | 7 | 37*
C=C1CCC[C@]2(C)C[C@H]3OC(=O)C(CN4CCC(O)(c5ccc(Cl)cc5)CC4)[C@H]3CC12 (some centres not stated) | -6 | 3 | 8
CSCCC(NC(=O)c1ccc(Cl)cc1)C(=O)OCC(=O)c1ccc(-c2ccccc2)cc1 (configuration not stated) | -4 | -23 | -60
O=C(C1CC1)N1CCc2cc(S(=O)(=O)NCC3COc4ccccc4O3)ccc21 (configuration not stated) | -6 | -3 | -6
CC12NC(=O)C(CC13C(=O)Nc1ccccc13)n1c2nc2ccccc2c1=O (configuration not stated) | -24 | 2 | -14
O=C(Cn1c(-c2ccccc2)ncc(C(=O)NC2CC2)c1=O)Nc1ccccc1 | 36* | 27 | 73*
CC1CC(=O)c2c(cc3c(-c4c(O)cc(O)c5c(O)c6c(cc45)OC(C)CC6=O)c(O)cc(O)c3c2O)O1 (configuration not stated) | 88* | 85* | 9
Cc1ccccc1-n1nc2c(c1NC(=O)COc1ccc(Cl)cc1)CS(=O)(=O)C2 | 0 | -3 | -2
N#Cc1cccc(NC(=O)C(Cc2c[nH]c3ccccc23)NC(=O)c2cccs2)c1 (configuration not stated) | 22 | 19 | 33*
COc1ccccc1-c1nc(-c2cn(Cc3ccc(C)cc3)nn2)no1 | 8 | 21 | 30*
Cc1n[nH]c(C)c1CC(=O)NC(C)c1nc2ccccc2[nH]1 (configuration not stated) | 25 | 0 | 15
Cc1ccc2nc(N3CCN(c4ccccc4F)CC3)c(-n3nc(C)cc3C)nc2c1 | 7 | -2 | -9
O=C(Nc1ccc2ccccc2n1)c1ccc(Cl)cc1 | 30* | 12 | 63*
O=C(COC(=O)c1cc(S(=O)(=O)N2CCCC2)ccc1O)NC1CCCC1 | 12 | 7 | 26
CS(=O)(=O)c1ccc(Cl)c(NC(=O)COC(=O)c2ccc3[nH]c4c(c3c2)CCCC4)c1 | nt | 26 | 35*
CCCCC12CN3CC(C)(CN(C1)C3c1c(O)ccc3ccccc13)C2=O (configuration not stated) | 11 | 11 | 0
Cc1cc(N2CCN(c3ncccn3)CC2)nc2ccc(NC(=O)c3cccnc3)cc12 | 35* | 21 | 16
SMILES | USP17 block | USP28 block | USP30 block
CC1CCCCN1c1nc(F)c2c(c1F)S(=O)(=O)CCN2Cc1cccnc1 (configuration not stated) | 35* | -10 | -36
Cc1cccc(-n2c(=O)[nH]c3c(C(N)=O)nc(C4CCCCC4)nc32)c1 | 28 | 24 | 49*
Cc1nn(-c2cc(N3CCOCC3)ncn2)c(C)c1CCC(=O)Nc1ccc(Cl)cc1 | 12 | 5 | -3
CCc1nnc(NC(=O)c2c(C)nn(Cc3ccccc3Cl)c2C)s1 | 7 | 12 | -8
COc1ccccc1-c1cnn2c1NC(=O)CC2C(=O)Nc1ccc2c(c1)OCO2 (configuration not stated) | -27 | -15 | -67
CC1(C)Cc2c(C#N)c(Nc3ccccc3)n3c(SCC(N)=O)nnc3c2CO1 | -2 | 0 | -118
Cc1noc(-c2csc(C(=O)NCc3ccccc3F)n2)n1 | 0 | 0 | -7
